# Assay results taken from PubChem BioAssay (NCI).
# About 83,000 compounds went through this panel and 20% of them were active in at least one assay; those are over-represented in the sample as a whole.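 Method: cells in 96-well plates; compound added at one concentration; 48 h incubation; percent growth measured; values under 10 scored active.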 Unmarked numbers belong to inactive results. Active and inactive are the calls of the source.
# Test system: NCI-H460 lung
# Assay: NCI-60 one-dose screen, 48 h (100 = growth as untreated, 0 = no growth, -100 = all killed)
# Settings: 10 µM unless noted
row,Structure (SMILES),growth
1,O=C(Cc1ccc(F)c(Cl)c1)Nc1cc(C2(C(F)(F)F)CC2)nn1CC1CCCCC1,3.01% (active)
2,O=C(S)CNC(=O)c1ccccc1,105%
3,COc1cc(CCC[P+](c2ccccc2)(c2ccccc2)c2ccccc2)c(OC)c(OC)c1OC,82.2%
4,COc1cc2cc(Oc3ccc(NC(=O)Nc4ccc(Cl)c(C(F)(F)F)c4)cc3)c(C)nc2cc1OCCN1CCOCC1,8.67% (active)
5,Cc1cc2nc3cc(C)c(N)cc3[n+](-c3ccccc3)c2cc1N,65.6%
6,CN1CCN(c2ccc(-c3cc4c(Nc5ccc(F)c(Cl)c5)ncnn4c3)cc2)CC1,8.58% (active)
7,COc1ccc(S(=O)(=O)n2cc(C3OC(c4cc(OC)c(OC)c(OC)c4)=NN3C(C)=O)c3ccccc32)cc1OC (stereo not drawn),97.1%
8,COc1nc2ccc(C)cc2cc1-c1nc2c(cnn2-c2ccccc2)c(=O)[nH]1,80.3%
9,Cc1cccc2c3c(sc12)C(c1ccc(Cl)cc1)C(C#N)=C(N)O3 (stereo not drawn),9.2% (active)
10,CN(C)c1ccc2nc3ccc(=[N+](C)C)c([N+](=O)[O-])c-3sc2c1,25.3%
11,Cc1ccc(C(=O)N/N=C/c2cccc(Oc3ccccc3)c2)cn1,33.3%
12,Cc1c(C(=O)N[C@@H](Cc2ccccc2)C(=O)C(=O)NCc2ccc(F)cc2)[nH]c2ccccc2c1=O,56.9%
13,Cc1c(C(=O)NCCCc2ccccc2)sc2ncc(-c3ccc(Br)cc3)n12,107%
14,COc1ccc(-c2conc2-c2ccccc2)cc1,7.41% (active)
15,Cc1ccccc1C(=O)NN,115%
16,CCS(=O)(=O)c1ncnc2nc[nH]c12,105%
17,CCCCC[C@H](O)C/C=C1/C(=O)C=C[C@@H]1C/C=C\CCCC(=O)O,66.9%
18,C=C1CC[C@H](C(C)C)[C@@H]2[C@H]1[C@H]1CC(=C)[C@@H](O)CC[C@@](C)(O)[C@@H]2O1,108%
19,COc1ccc(-c2[nH]c3ccc(OC)cc3c2/C=C(\C#N)S(=O)(=O)c2ccccc2)cc1,4.64% (active)

row,Structure (SMILES),growth
1,COc1ccc(C(=O)n2nc(-c3ccccc3)nc2N)cc1OC,98.3%
2,O=c1ccn(Cc2cn(-c3c4ccccc4nc4ccccc34)nn2)c(=O)[nH]1,96.5%
3,CC/C=C\C[C@@H](O)C/C=C1/C(=O)C=C[C@H]1C/C=C\CCCC(=O)OC,-33.2% (active)
4,CCCCn1c(=O)c(-c2cc(-c3ccc(Cl)cc3)nc(-c3ccc(Cl)cc3)c2)cc2cc(Cl)ccc21,108%
5,Cc1nc2cnc(N)c(C#Cc3cncc(C(=O)Nc4ccc(CN5CCN(C)CC5)c(C(F)(F)F)c4)c3)c2nc1C,4.26% (active)
6,O=C1/C(=C/c2ccc(F)cc2)Sc2c(Br)cccc21,93.6%
7,Cc1ccc(-c2nc(N3CCN(C(=O)c4ccc(OC(F)(F)F)cc4)CC3)c3ccccc3n2)cc1,92.8%
8,CCOC(=O)c1c2c(n(-c3ccc(C#N)cc3)c1-c1ccccc1)C=CCC2,98.9%
9,CCOc1c(B(O)O)cccc1-c1nc2ccc3[nH]ncc3c2c2c1CCCC2,42.1%
10,CCOC(=O)C1=C(N)Oc2c(sc3c(CC)cccc23)C1c1ccc(F)cc1 (stereo not drawn),17%
11,CCCCCCn1c(-c2ccc(C(=O)O/N=C(\N)c3ccc4ccccc4c3)cc2)nc(-c2ccccc2)c1-c1ccccc1,58.5%
12,C=C(C)C1CCC2(C)OC2C1 (stereo not drawn),103%
13,Clc1ccc(C(/C=C/c2sc(Cl)nc2Cl)=N/Nc2cc(Cl)cc(Cl)c2)cc1,103%
14,c1ccc2c(-c3nc(-c4c[nH]c5ccncc45)cs3)c[nH]c2c1,-26.4% (active)
15,c1ccc(CO[C@H]2CO[C@H]3[C@@H]2OC[C@@H]3Oc2ccc(Nc3ncnc4ccsc34)cc2)cc1,84.5%
16,COc1cc2cc(Oc3ccc(NC(=O)Nc4ccc(Cl)c(Cl)c4)cc3)c(C)nc2cc1OCCN1CCOCC1,91.8%
17,Cc1nc2ccccc2c(/C=C/c2ccccc2)c1C(=O)/C=C/c1ccc(C(F)(F)F)cc1,-71.6% (active)
18,CCOC(=O)c1nc(Nc2ccc(C(C)=O)cc2)sc1C,105%
19,CCOC(=O)Nc1ccc(-c2nc(-c3cccc(OCCN4CCOCC4)c3)c(-c3ccnc(Br)c3)[nH]2)cc1,54.1%
